Test results taken from the supplement of paper PMC10646978.
± gives the standard deviation.

Assays:
Details in all cases: modulator concentration 10 µM
[1] = tested on: RAW-Dual (murine macrophage reporter line); assay: NF-kB reporter (SEAP) activity fold change vs agonist alone; higher = enhanced NF-kB activity
In short: (§1)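 RAW-Dual murine macrophage reporter cells were plated at 50 000 per well in 384-well plates, pin-transferred compound to 10 μM final, and pre-incubated for 1 hour at 37 °C before a PRR agonist was added and the cells incubated overnight. NF-κB activity was read from supernatant SEAP with QUANTI-Blue at 620 nm absorbance, and IRF activity from Lucia luciferase with QUANTI-Luc by luminescence. Each signal was expressed as fold change by dividing by the mean agonist-only control on the same plate. Two replicate plates were averaged, with errors obtained by propagation.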

[2] = tested on: RAW-Dual (murine macrophage reporter line); assay: IRF reporter (Lucia luciferase) activity fold change vs agonist alone; higher = enhanced IRF activity
In short: as §1

[3] = tested on: RAW-Dual (murine macrophage reporter line); assay: viability score (confluency relative to resting cells, overnight) (fraction); higher = more viable, active = viable (0.7 or more)
In short: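 RAW-Dual macrophages in 384-well plates were incubated overnight with compound, final concentration 10 μM. Confluency images from IncuCyte were processed in IncuCyte software into two masks covering all imaged wells. The viability score is each well's confluency relative to resting cells, and a compound met the cutoff when both masks exceeded 70% of resting cells.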

[4] = agonist: CpG ODN 1826 0.5 ug/mL

Structure (SMILES)	NF-kB reporter [1, 4]	NF-kB reporter ([1]; agonist: LPS 0.1 ug/mL)	NF-kB reporter ([1]; agonist: MPLA […])	IRF reporter ([2]; agonist: 3'3'-cGAMP 10 ug/mL)	IRF reporter ([2]; agonist: LPS 0.1 ug/mL)	IRF reporter ([2]; agonist: MPLA […])	viability score [3]
C=CCn1c(=N)n(CC(O)c2ccco2)c2ccccc21.Cl (configuration not stated)	1.15 ± 0.13	0.961 ± 0.1	1.21 ± 0.056	1.07 ± 0.17	1.03 ± 0.043	0.936 ± 0.061	1 (active)
CSc1ccccc1NC(=O)C1CCCN(c2ccc(-n3cncn3)nn2)C1 (configuration not stated)	0.991 ± 0.073	1.04 ± 0.099	1.18 ± 0.063	0.973 ± 0.077	1.23 ± 0.22	1.43 ± 0.37	0.995 (active)
CCCCNc1ccc(C(=O)OCCN(C)C)cc1.Cl	0.906 ± 0.12	0.983 ± 0.31	0.987 ± 0.055	0.824 ± 0.039	1.15 ± 0.34	1.09 ± 0.086	1.01 (active)
CN(C)CC/C=C1\c2ccccc2COc2ccccc21.Cl	0.888 ± 0.038	1.06 ± 0.15	1.36 ± 0.096	0.434 ± 0.02	0.73 ± 0.14	0.876 ± 0.3	1.01 (active)
COc1ccccc1N1CCN(CCCNc2cc(=O)n(C)c(=O)n2C)CC1.Cl	1.2 ± 0.3	1.08 ± 0.34	0.954 ± 0.085	0.959 ± 0.029	1.21 ± 0.4	1.12 ± 0.092	0.996 (active)
CCOC(=O)C1=C(CC)OC(N)=C(C#N)C1c1cccc(Oc2ccc(Cl)cc2)c1 (configuration not stated)	0.746 ± 0.058	0.662 ± 0.05	0.769 ± 0.073	0.281 ± 0.0095	1.13 ± 0.18	1.12 ± 0.2	0.972 (active)
Cc1cc(C(O)CCNC(=O)Nc2ccc(Cl)c(Cl)c2)c(C)o1 (configuration not stated)	0.577 ± 0.033	0.87 ± 0.075	0.791 ± 0.072	0.835 ± 0.038	0.974 ± 0.22	0.863 ± 0.31	0.975 (active)
CC12CCC3c4ccc(O)cc4CCC3C1CCC2OC(=O)CCC1CCCC1 (configuration not stated)	1.02 ± 0.093	0.997 ± 0.09	0.867 ± 0.082	0.969 ± 0.03	1.15 ± 0.15	1.21 ± 0.14	0.98 (active)
Nc1ccn(C2OC(CO)C(O)C2O)c(=O)n1 (configuration not stated)	1 ± 0.082	0.875 ± 0.092	1.49 ± 0.44	0.96 ± 0.052	1.25 ± 0.2	1.26 ± 0.27	1.03 (active)
Cc1ccc(C)c(C(=O)c2ccccc2NC(=O)c2ccccn2)c1	0.733 ± 0.041	0.85 ± 0.071	0.839 ± 0.054	1.01 ± 0.068	1.18 ± 0.15	1.11 ± 0.13	1.01 (active)
CCN(CC)CCOC(=O)c1ccc(N)cc1Cl.Cl	1.06 ± 0.094	0.971 ± 0.048	1.04 ± 0.038	0.957 ± 0.087	1.01 ± 0.089	0.897 ± 0.077	0.999 (active)
O=c1c2c([nH]c3c(-c4cccc5ccccc45)cnn13)CCCC2	1.02 ± 0.095	1.07 ± 0.067	0.913 ± 0.062	0.987 ± 0.027	1.47 ± 0.23	1.09 ± 0.2	1.01 (active)
COc1cc(C2CC3CC2C(C)C3(C)C)ccc1O (configuration not stated)	0.638 ± 0.098	0.716 ± 0.052	0.773 ± 0.078	0.926 ± 0.031	1.01 ± 0.14	1.34 ± 0.22	1.01 (active)
CCOC(=O)Nc1ccc(NCc2ccc(F)cc2)nc1N.O=C(O)/C=C/C(=O)O	1.21 ± 0.16	1.3 ± 0.34	0.885 ± 0.05	0.678 ± 0.043	1.3 ± 0.23	1.12 ± 0.09	0.977 (active)
Nc1ccc(S(N)(=O)=O)cc1	1.1 ± 0.094	0.993 ± 0.069	1 ± 0.088	1.22 ± 0.27	0.933 ± 0.038	0.904 ± 0.072	0.994 (active)
CCN(CC)c1ccc(C=Nc2c(C)cc(C)cc2C)cc1	0.97 ± 0.08	1.03 ± 0.086	0.959 ± 0.054	0.894 ± 0.046	0.968 ± 0.063	0.94 ± 0.065	1 (active)
CC(=O)c1cc2c(o1)C(=O)c1ccccc1C2=O	1.19 ± 0.28	1.36 ± 0.068	1.31 ± 0.1	0.995 ± 0.035	1.12 ± 0.16	1.18 ± 0.27	0.995 (active)
CCN(CC)C(=O)Nc1ccc(OCC(O)CNC(C)(C)C)c(C(C)=O)c1 (configuration not stated) [Prestw-1132]	1.41 ± 0.08	1.01 ± 0.062	1.16 ± 0.079	0.979 ± 0.059	1.44 ± 0.15	1.29 ± 0.12	0.997 (active)
CC1=NN(c2ccc(C)cc2)C(=O)C1=Cc1c(C)nn(-c2ccc(C)cc2C)c1O	1.03 ± 0.08	0.922 ± 0.089	1.02 ± 0.096	0.986 ± 0.046	1.21 ± 0.2	1.26 ± 0.19	1.03 (active)
OC(CNC1CCCCC1)Cn1c2ccc(Cl)cc2c2cc(Cl)ccc21 (configuration not stated)	0.137 ± 0.03	0.219 ± 0.037	0.613 ± 0.042	0.11 ± 0.058	0.302 ± 0.018	0.436 ± 0.12	0.0501 (inactive)
C[C@H]1[C@@H](OC(=O)CCC(=O)O)O[C@@H]2O[C@]3(C)CC[C@H]4[C@H](C)CC[C@@H]1[C@@]24OO3	1.02 ± 0.071	1.12 ± 0.11	0.95 ± 0.043	0.934 ± 0.11	1.11 ± 0.14	1.06 ± 0.25	1 (active)
CCN1CCCC1CNC(=O)c1cc(S(=O)(=O)CC)c(N)cc1OC (configuration not stated)	1.69 ± 0.23	1.28 ± 0.32	1.23 ± 0.089	0.819 ± 0.032	0.957 ± 0.29	0.808 ± 0.12	0.994 (active)
Cc1ccc(S(=O)(=O)CCSc2cccc(C(=O)Nc3ccccc3)c2)cc1	0.992 ± 0.068	1.03 ± 0.087	0.909 ± 0.1	0.808 ± 0.03	1.26 ± 0.13	1.08 ± 0.098	1 (active)
Cc1ccc(C2(c3ccc(C)cc3)CC2C(=O)Nc2ccccc2)cc1 (configuration not stated)	0.728 ± 0.079	0.905 ± 0.12	1.51 ± 0.071	0.541 ± 0.031	0.835 ± 0.12	0.654 ± 0.12	0.992 (active)
CC1CC2(NC(=O)NC2=O)C(C)CN1C (configuration not stated)	0.933 ± 0.061	1.01 ± 0.088	0.87 ± 0.053	0.99 ± 0.034	1.34 ± 0.2	1.21 ± 0.15	1 (active)
COc1ncc(-c2ccc3nccc(-c4ccnnc4)c3c2)cc1NS(=O)(=O)c1ccc(F)cc1F	1.56 ± 0.067	1.79 ± 0.14	3.01 ± 0.16	0.389 ± 0.051	1.2 ± 0.1	2.66 ± 0.33	0.33 (inactive)
